Laboratory results published in PubChem BioAssay.

Experiment: JC-1 mitochondrial signal, unstimulated myeloma cells – cell-based, JC-1 fluorescence, RPMI8226, 24 h, 100 nL compound, profiling panel (AID 1169); also: test concentration not given here
Conditions: JC-1 mitochondrial potential fluorescence, higher = more signal

SMILES | z-score
COc1ccc(COC(=O)NN=C2C[C@@H](O)[C@@H](O)[C@@H]3[C@@H]4C(=O)N([C@@H](C)c5ccccc5)C(=O)[C@@H]4CC[C@@H]23)cc1 | -0.189
C[C@@H]1CC[C@H]2C(=O)N3[C@@H](CC[C@@H](C)[C@@H]3c3ccc(Br)cc3)C(=O)N2[C@H]1c1ccc(Br)cc1 | -0.22
CCOC(=O)CCN1C(=O)[C@H]2[C@H]3[C@H](O)[C@H](O)CC(=O)[C@@H]3CC[C@H]2C1=O | -0.798
COC(=O)[C@H](CCSC)NC(=O)CC=C[C@@H](C)CO | -0.545
CCOC(=O)[C@H](Cc1ccccc1)NC(=O)CCC1CC(OC(=O)NCc2cccc3ccccc23)CC2(CCCC(COC(=O)NCCOc3ccccc3)O2)O1 (stereo partly specified) | 0.113
COc1ccc(COC(=O)NN=C2C[C@@H](O)[C@@H](O)[C@@H]3[C@@H]4C(=O)N(c5cccc(Oc6ccccc6)c5)C(=O)[C@@H]4CC[C@H]23)cc1 | 0.197
COc1ccc(OC[C@@H]2CC3[C@@H](c4ccc(Br)cc4)[C@H](C)CC[C@H]3C(=O)O2)cc1 (stereo partly specified) | 0.196
COC(=O)[C@H](C)NC(=O)CCC1CC(OC(=O)NCc2cccc3ccccc23)CC2(CCCC(COC(=O)NCCc3ccccc3OC)O2)O1 (stereo partly specified) | 0.179
COc1ccc(OC[C@@H](CO)OC)cc1 | 0.104
COc1ccc(COC(=O)NN=C2C[C@@H](O)[C@@H](O)[C@@H]3[C@@H]4C(=O)N(C[C@@H]5CCCO5)C(=O)[C@@H]4CC[C@@H]23)cc1 | -0.252
CCOC(=O)[C@H](CC(C)C)NC(=O)CCC1CC(OC(=O)NCc2ccc3c(c2)OCO3)CC2(CCCC(COC(=O)NCCOc3ccccc3)O2)O1 (stereo partly specified) | -0.879
